Assay results taken from PubChem BioAssay (EPA / NIEHS).
Activity calls are given as the source filed them. The calls were made as follows: active = hit-call score of the fitted dose curve at least 0.9, where 1 is the maximum; inactive = score below 0.9.

Legend:
[1] = APR_HepG2_NuclearSize_72hr: Apredica 72-hour HepG2 Assay for Nuclear Size (AID 2282925); settings: high-content imaging, actives raise or lower the signal
Summary of the method: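 Nuclear size was read by high-content imaging of Hoechst 33342 stain after formaldehyde fixation. Compounds ran 72 h on HepG2 at 0.39 to 200 uM, with final DMSO 0.5% v/v. Curves fitted both directions relative to DMSO control.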

[2] = ATG_CRE_CIS: Attagene CIS-FACTORIAL HepG2 Assay for human cAMP Responsive Element (CRE) binding protein 3 (AID 2282926); settings: HepG2 CRE cis-reporter, Attagene multiplexed mRNA; actives raise or lower the signal
Summary of the method: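 Cells carrying cis-regulated reporter constructs respond through their own endogenous factors. After 24 h treatment, RNA is reverse-transcribed, amplified, labelled and sized by capillary electrophoresis; up- and down-regulation are both scored against vehicle.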

[3] = molecular target: CCAAT/enhancer-binding protein beta (Homo sapiens) (UniProt P17676); assay: ATG_C_EBP_CIS: Attagene CIS-FACTORIAL HepG2 Assay for human CCAAT/Enhancer Binding Protein (C/EBP) beta (AID 2282927); settings: HepG2 Attagene cis-factorial transcription factor reporter; actives raise or lower the signal
Summary of the method: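 Endogenous C/EBPb-driven reporter transcripts measured in transfected human HepG2 cells at 24 h via RT-PCR and capillary electrophoresis of labelled fragments. Activity fitted in both directions relative to DMSO baseline.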

[4] = ATG_CMV_CIS: Attagene CIS-FACTORIAL HepG2 Assay for human CMV (Internal Marker) (AID 2282928); settings: HepG2 CMV promoter reporter, transcription factor profiling; actives raise or lower the signal;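 also: endpoint acts as a background internal control marker rather than a target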
Summary of the method: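 Bidirectional fits against DMSO are applied to reporter mRNA, read by RT-PCR with capillary electrophoresis, from HepG2 cells exposed 24 h. The endpoint serves as an internal CMV background marker within the cis-factorial reporter panel.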

[5] = ATG_DR4_LXR_CIS: Attagene CIS-FACTORIAL HepG2 Assay for human Liver X Receptor (LXR), DR4 submotif (AID 2282929); settings: HepG2 Attagene DR4 cis-reporter, mRNA transcription; actives raise or lower the signal
Summary of the method: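 Endogenous factor activity at a DR4 cis-element is read as reporter mRNA in transiently transfected HepG2 cells. Exposure lasts 24 h; transcripts are amplified, fluorescently labelled and sized by capillary electrophoresis, with DMSO as baseline.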

[6] = molecular target: Aryl hydrocarbon receptor (Homo sapiens) (UniProt P35869); assay: ATG_Ahr_CIS: Attagene CIS-FACTORIAL HepG2 Assay for human Aryl Hydrocarbon Receptor (Ahr) (AID 2282930); settings: HepG2 AhR cis-factorial reporter transcription; actives raise or lower the signal
Summary of the method: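 Reporter mRNA levels, quantified by RT-PCR and fluorescent capillary electrophoresis, reflect endogenous AhR transcriptional activity in HepG2 cells carrying transfected cis-promoter reporter constructs. Readout at 24 h post-dose; gain or loss fitted against DMSO baseline.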

[7] = ATG_AP_1_CIS: Attagene CIS-FACTORIAL HepG2 Assay for human Activator Protein 1 (AP-1) (AID 2282931); settings: HepG2 Attagene cis-factorial AP-1 reporter mRNA; actives raise or lower the signal
Summary of the method: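 Fluorescence of labelled PCR fragments separated by capillary electrophoresis gives reporter mRNA levels. HepG2 with transfected cis-regulated reporter units, 24 h exposure; DMSO serves as baseline for bidirectional curve fits.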

[8] = molecular target: Transcription factor E2F1 (Homo sapiens) (UniProt Q01094); assay: ATG_E2F_CIS: Attagene CIS-FACTORIAL HepG2 Assay for human E2F Transcription Factor 1 (AID 2282935); settings: HepG2 Attagene cis-reporter, E2F reporter RNA transcripts; actives raise or lower the signal
Summary of the method: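 Gain or loss of reporter transcript, fitted against DMSO, reflects E2F1-driven transcription. Transiently transfected HepG2 dosed 24 h before RNA isolation. Quantified by fluorescent RT-PCR products separated by capillary electrophoresis.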

[9] = ATG_E_Box_CIS: Attagene CIS-FACTORIAL HepG2 Assay for human Enhancer Box (E-box) (AID 2282936); settings: HepG2 E-box cis-reporter transcription, actives raise or lower the signal
Summary of the method: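 E-box-driven reporter transcripts measured in transiently transfected HepG2 after 24 h exposure: RNA reverse-transcribed, PCR-amplified, fluorescently labelled, digested and resolved by capillary electrophoresis. Gain or loss relative to DMSO.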

[10] = ATG_M_61_CIS: Attagene CIS-FACTORIAL HepG2 Assay for M61 Transcription Factor (Internal Marker) (AID 2282937); settings: HepG2 Attagene CIS-FACTORIAL M61 internal marker reporter; actives raise or lower the signal
Summary of the method: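 This endpoint serves as an internal background control within a multiplexed HepG2 cis-reporter panel. Cells are exposed for 24 h; reporter mRNA is amplified, fluorescently labelled and sized by capillary electrophoresis, with DMSO as negative control.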

[11] = ATG_EGR_CIS: Attagene CIS-FACTORIAL HepG2 Assay for human Early Growth Response 1 (EGR1) (AID 2282938); settings: HepG2 Attagene CIS-FACTORIAL EGR reporter mRNA; actives raise or lower the signal
Summary of the method: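 HepG2, transient MRTU transfection (cis promoters), 24 h compound. RNA → RT (oligo-dT) → PCR → 6-FAM labelling → HpaI cut → CE fluorescence. Bidirectional fit, DMSO baseline.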

[12] = ATG_M_19_CIS: Attagene CIS-FACTORIAL HepG2 Assay for M19 Transcription Factor (Internal Marker) (AID 2282939); settings: HepG2 Attagene CIS-FACTORIAL M19 internal marker reporter; actives raise or lower the signal
Summary of the method: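 Transfect HepG2 with MRTU reporter library → dose chemical, 24 h → isolate total RNA, reverse-transcribe with oligo(dT) → PCR, 6-FAM label, HpaI cut (2 h, 37 C) → capillary electrophoresis. Bidirectional fit vs DMSO.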

[13] = ATG_ERE_CIS: Attagene CIS-FACTORIAL HepG2 Assay for Estrogen Response Element (ERE) (AID 2282940); settings: HepG2 ERE cis-reporter, Attagene RNA transcript; actives raise or lower the signal
Summary of the method: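 Transient MRTU transfection of human HepG2; cis-element promoters; 24 h dosing; total RNA → RT (oligo dT) → PCR → 6-FAM primer extension → HpaI digest → CE fluorescence. Bidirectional fit, DMSO baseline.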

[14] = ATG_Ets_CIS: Attagene CIS-FACTORIAL HepG2 Assay for human Erythroblast Transformation Specific (ETS) (AID 2282941); settings: HepG2 ETS cis-reporter transcription, actives raise or lower the signal
Summary of the method: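 Endogenous transcription factor activity read as reporter mRNA via RT-PCR and capillary electrophoresis, with gain or loss fitted bidirectionally against DMSO. Human HepG2 liver cells, transiently transfected CIS reporter constructs, 24 h exposure.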

[15] = molecular target: Hepatocyte nuclear factor 3-beta (Homo sapiens) (UniProt Q9Y261); assay: ATG_FoxA2_CIS: Attagene CIS-FACTORIAL HepG2 Assay for human Forkhead box A2 (FOXA2) (AID 2282942); settings: HepG2 cis-reporter transcription factor activity, 24 h; actives raise or lower the signal
Summary of the method: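 Cells: HepG2, transient multiplex reporter transfection. Exposure 24 h. Detection: reporter-specific RT-PCR, fluorescent labelling, restriction digest, capillary electrophoresis. Analysis: bidirectional curve fit, DMSO as negative control.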

[16] = ATG_FoxO_CIS: Attagene CIS-FACTORIAL HepG2 Assay for human Forkhead box O (FoxO) (AID 2282943); settings: HepG2 Attagene cis-reporter, FoxO element, mRNA; actives raise or lower the signal
Summary of the method: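 Endogenous transcription factor activity read from multiplexed cis-promoter reporter transcripts in transiently transfected HepG2, 24 h after dosing. Reporter RNA measured via RT-PCR plus capillary electrophoresis of FAM-labeled products; gain or loss relative to DMSO.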

[17] = ATG_GATA_CIS: Attagene CIS-FACTORIAL HepG2 Assay for human GATA Binding Protein (AID 2282944); settings: HepG2 GATA cis-element reporter, Attagene multiplex mRNA; actives raise or lower the signal
Summary of the method: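 Transient MRTU transfection, HepG2, 24 h compound exposure. Total RNA → oligo(dT) RT → PCR → 6-FAM primer extension → HpaI cut → CE. Bidirectional fit vs DMSO.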

[18] = ATG_AP_2_CIS: Attagene CIS-FACTORIAL HepG2 Assay for human Activator Protein 2 (AP-2) (AID 2282932); settings: HepG2 AP-2 cis-reporter, Attagene transcription factor profiling; actives raise or lower the signal
Summary of the method: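 Endogenous transcription factor activity is reported through transfected multiplex reporter constructs in HepG2, after 24 h of compound exposure. Transcripts were quantified by RT-PCR and capillary electrophoresis of fluorescent fragments. Bidirectional fit against DMSO.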

[19] = ATG_BRE_CIS: Attagene CIS-FACTORIAL HepG2 Assay for human Bone Morphogenetic Protein (BMP) Response Element (BRE) (AID 2282933); settings: HepG2 BMP response element reporter, Attagene transcription factor profiling; actives raise or lower the signal
Summary of the method: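 Transient MRTU transfection of human HepG2 liver cells; 24 h compound treatment; total RNA isolated, reverse-transcribed, PCR-amplified, 6-FAM labelled, HpaI-cut, capillary electrophoresis. DMSO = negative control/baseline, bidirectional fit.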

[20] = molecular target: Retinoic acid receptor alpha (Homo sapiens) (UniProt P10276); assay: ATG_DR5_RAR_CIS: Attagene CIS-FACTORIAL HepG2 Assay for human Retinoic Acid Receptor Alpha (RARE), DR5 submotif (AID 2282934); settings: HepG2 Attagene cis-factorial RARE DR5 reporter, mRNA; actives raise or lower the signal
Summary of the method: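 Reporter transcripts from a DR5-regulated unit, measured via RT-PCR plus capillary electrophoresis, reflect endogenous RAR activity in transiently transfected human HepG2 liver cells. Exposure lasted 24 h; gain or loss of signal scored against DMSO.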

Measured: AC50

Transcription factor E2F1 (Homo sapiens), sequence (Q01094 whole entry, looked up): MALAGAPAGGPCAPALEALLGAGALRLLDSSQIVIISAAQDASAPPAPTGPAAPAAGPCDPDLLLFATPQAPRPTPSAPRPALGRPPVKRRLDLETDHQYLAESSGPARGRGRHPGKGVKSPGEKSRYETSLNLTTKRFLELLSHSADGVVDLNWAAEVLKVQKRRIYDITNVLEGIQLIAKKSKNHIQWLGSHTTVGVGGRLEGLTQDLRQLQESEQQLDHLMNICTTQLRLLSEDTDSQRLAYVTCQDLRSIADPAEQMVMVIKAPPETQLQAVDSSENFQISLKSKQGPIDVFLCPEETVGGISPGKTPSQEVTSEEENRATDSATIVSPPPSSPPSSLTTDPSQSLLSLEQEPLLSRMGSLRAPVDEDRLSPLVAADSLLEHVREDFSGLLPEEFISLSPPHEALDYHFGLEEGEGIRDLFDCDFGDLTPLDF
Aryl hydrocarbon receptor (Homo sapiens), sequence (P35869 whole entry, looked up): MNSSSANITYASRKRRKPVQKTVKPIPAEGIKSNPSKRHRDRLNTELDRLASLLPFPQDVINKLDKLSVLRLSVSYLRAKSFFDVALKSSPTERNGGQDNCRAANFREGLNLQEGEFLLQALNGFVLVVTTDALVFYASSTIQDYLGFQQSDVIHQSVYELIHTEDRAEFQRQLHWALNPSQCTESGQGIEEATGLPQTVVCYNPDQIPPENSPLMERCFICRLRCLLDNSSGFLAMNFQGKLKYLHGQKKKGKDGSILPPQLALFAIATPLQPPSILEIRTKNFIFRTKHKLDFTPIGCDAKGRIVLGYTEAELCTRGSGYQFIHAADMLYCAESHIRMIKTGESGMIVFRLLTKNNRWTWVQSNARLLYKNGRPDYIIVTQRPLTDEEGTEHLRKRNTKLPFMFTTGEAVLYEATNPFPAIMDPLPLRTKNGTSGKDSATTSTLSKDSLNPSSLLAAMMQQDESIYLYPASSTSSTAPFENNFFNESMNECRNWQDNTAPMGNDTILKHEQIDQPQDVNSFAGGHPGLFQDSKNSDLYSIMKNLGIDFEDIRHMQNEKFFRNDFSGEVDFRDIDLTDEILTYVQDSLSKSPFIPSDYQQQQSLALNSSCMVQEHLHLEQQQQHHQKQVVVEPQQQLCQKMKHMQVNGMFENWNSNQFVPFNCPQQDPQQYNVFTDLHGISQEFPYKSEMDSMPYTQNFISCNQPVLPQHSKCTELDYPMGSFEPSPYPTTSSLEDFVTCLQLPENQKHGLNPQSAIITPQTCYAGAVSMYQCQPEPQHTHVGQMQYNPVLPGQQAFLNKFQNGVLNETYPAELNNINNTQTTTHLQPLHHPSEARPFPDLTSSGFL
Retinoic acid receptor alpha (Homo sapiens), sequence (P10276 whole entry, looked up): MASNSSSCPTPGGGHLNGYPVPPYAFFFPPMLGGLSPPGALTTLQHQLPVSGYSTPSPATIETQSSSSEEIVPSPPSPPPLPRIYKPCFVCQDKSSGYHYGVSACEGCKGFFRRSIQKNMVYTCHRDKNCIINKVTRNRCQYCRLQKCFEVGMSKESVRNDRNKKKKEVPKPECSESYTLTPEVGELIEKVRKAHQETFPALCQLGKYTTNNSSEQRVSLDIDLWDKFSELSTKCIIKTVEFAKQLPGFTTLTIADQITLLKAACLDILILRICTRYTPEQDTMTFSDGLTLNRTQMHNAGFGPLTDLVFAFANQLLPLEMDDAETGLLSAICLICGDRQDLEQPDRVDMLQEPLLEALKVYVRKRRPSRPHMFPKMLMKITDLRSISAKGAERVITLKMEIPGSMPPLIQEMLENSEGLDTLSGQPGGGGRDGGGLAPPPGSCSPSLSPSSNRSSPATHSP
CCAAT/enhancer-binding protein beta (Homo sapiens), sequence (P17676 whole entry, looked up, the tested form may be a part): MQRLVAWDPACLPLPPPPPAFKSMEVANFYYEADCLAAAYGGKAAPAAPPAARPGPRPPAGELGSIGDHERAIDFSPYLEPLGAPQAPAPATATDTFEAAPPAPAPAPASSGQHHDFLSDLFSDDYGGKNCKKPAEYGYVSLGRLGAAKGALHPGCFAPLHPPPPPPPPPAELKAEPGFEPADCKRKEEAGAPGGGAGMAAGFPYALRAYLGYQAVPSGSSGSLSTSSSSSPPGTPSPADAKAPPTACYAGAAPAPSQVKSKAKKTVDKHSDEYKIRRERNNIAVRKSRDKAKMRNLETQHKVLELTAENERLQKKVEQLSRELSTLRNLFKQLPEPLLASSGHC
Hepatocyte nuclear factor 3-beta (Homo sapiens), sequence (Q9Y261 whole entry, looked up): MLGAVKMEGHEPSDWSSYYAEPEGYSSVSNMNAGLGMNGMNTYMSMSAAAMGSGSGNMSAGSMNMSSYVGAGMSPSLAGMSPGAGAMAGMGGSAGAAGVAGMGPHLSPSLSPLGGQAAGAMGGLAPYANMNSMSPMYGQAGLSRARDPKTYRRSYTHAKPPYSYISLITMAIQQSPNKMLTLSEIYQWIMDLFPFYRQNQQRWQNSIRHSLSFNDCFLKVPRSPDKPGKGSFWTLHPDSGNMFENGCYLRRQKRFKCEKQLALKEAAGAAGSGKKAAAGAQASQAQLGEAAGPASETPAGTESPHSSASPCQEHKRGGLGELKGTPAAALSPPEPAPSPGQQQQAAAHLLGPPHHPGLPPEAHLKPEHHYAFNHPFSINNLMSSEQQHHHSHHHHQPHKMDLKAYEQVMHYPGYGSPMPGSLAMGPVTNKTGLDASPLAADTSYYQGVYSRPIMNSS

Cc1cc(NC(=O)C(=O)O)cc(C)c1Oc1ccc(O)c2c1CCC2
active: [5] 156 µM
not listed: [18] | [19] | [20]
inactive: all other assays above

O=c1[nH]cc(F)c(=O)[nH]1
active: [4] 8.27 µM | [7] 12.9 µM
not listed: [20]
inactive: all other assays above

CCOC(=O)CCC(=O)OCC
active: [6] 75.7 µM
not listed: [19]
inactive: all other assays above

Cc1ccc(C)c(C)c1
not listed: [18] | [19]
inactive: all other assays above

CC1(C)CC(N=C=O)CC(C)(CN=C=O)C1 (stereo unspecified)
inactive: all assays above

Cc1oc(-c2ccccc2)nc1CCOc1cccc2c1ccn2CCC(=O)O
active: [4] 19.8 µM | [5] 19.8 µM | [13] 0.066 µM | [15] 1.86 µM
inactive: all other assays above

Cc1cc(=O)[nH]c(=S)[nH]1
not listed: [19] | [20]
inactive: all other assays above
